Assay outcomes deposited in PubChem by several laboratories.
Smad3 FoxH1 inh: Smad3 (human) transcription factor binding inhibition | P84022 | TR-FRET Smad3/Dy647-FoxH1 peptide binding, europium anti-His | inhibition, % at 25 µM | actives 0.29% (n = 88,000) | AID 630;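 active = compounds that reduce the energy-transfer binding signal between the protein and its labelled peptide by more than half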;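 also: 0% = Smad3 plus labelled peptide maximal FRET and 100% = peptide-only background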
Target sequence (P84022 whole entry, looked up): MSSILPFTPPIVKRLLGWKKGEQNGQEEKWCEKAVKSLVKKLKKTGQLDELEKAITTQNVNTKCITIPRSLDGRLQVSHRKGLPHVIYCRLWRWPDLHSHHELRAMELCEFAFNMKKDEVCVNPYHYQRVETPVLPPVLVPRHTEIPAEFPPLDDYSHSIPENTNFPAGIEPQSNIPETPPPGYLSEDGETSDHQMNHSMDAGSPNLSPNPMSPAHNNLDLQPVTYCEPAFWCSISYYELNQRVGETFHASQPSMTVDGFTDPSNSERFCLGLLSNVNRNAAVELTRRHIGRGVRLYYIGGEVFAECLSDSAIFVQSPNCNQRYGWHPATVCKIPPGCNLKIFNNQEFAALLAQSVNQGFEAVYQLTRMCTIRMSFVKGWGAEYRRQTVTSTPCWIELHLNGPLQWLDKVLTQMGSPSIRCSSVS
PostGolgi yeast: growth inhibition of a yeast mutant, post-Golgi transport screen; AID 739; inhibition, % at 10 µM; post-Golgi transport phenotypic cell assay; actives 0.9% (n = 98,000);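 also: yeast cells grown in 1536-well plates; yeast grown about 18 h at 30C before absorbance read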
hDAT+cocaine: modulates human dopamine transporter uptake under cocaine; actives 1.3% (n = 110,000); B-score at 10 µM; Q01959; LLC-PK1 hDAT cells, [14C]-dopamine uptake with cocaine IC80; actives deviate in either direction; AID 449768;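 active = Z score or B-score, a plate-position-corrected score, falls beyond the plate's 99.7% confidence bounds, in either direction; inactive = both scores lie inside the 99.7% bounds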;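 also: scored against the spread of the other compound wells on the same plate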
Cav32 inh: inhibitors of human Cav3.2 T-type calcium channel; O95180; Cav3.2-expressing cells, Fluo-4 calcium fluorescence FDSS; stronger effect = lower value; B-score at 10 µM; actives 4% (n = 100,000);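 active = single-dose well whose peak fluorescence ratio is a statistical outlier from its plate by either plate-standardised score or position-corrected B-score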
PostGolgi ctrl: inhibits growth of the yeast control strain | efflux-deficient yeast background strain, growth absorbance A615, 16 h | inhibition, % at 10 µM | actives 5% (n = 98,000) | AID 738
TNAP act DEA: activators of human TNAP at intermediate phosphate acceptor. P05186. purified TNAP, CDP-star luminescence, 100 mM DEA, 30 min; stronger effect = higher value; scale: 0 levamisole-inhibited, 1 vehicle-only enzyme. activation factor at 20 µM. 64,000 tested, under 10 active;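 active = activation factor of at least 2 at 20 µM, relative to controls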
* marks the source's active call; other numbers are inactive results; / = no result shown. Rows were chosen to be rich in hits. Some 8.7% of all compounds tested hit in one or more screens of this group. Rule as the data show it, unless noted: active = inhibition above about 30%; inactive = the rest.

SMILES	Smad3 FoxH1 inh	PostGolgi yeast	hDAT+cocaine	Cav32 inh	PostGolgi ctrl	TNAP act DEA
COc1ccccc1N1CCN(C(=O)C2c3ccccc3Oc3ccccc32)CC1	3.4	17.4	-0.0726	-5.81*	41.6*	0.9
O=C(C(Sc1ccccc1)c1ccccc1)N1CCN(c2ccccc2F)CC1 (stereo not given)	/	5.3	-0.0179	-3.95*	16.4	/
O=C(NCc1ccc(F)cc1)c1cc2sccc2n1Cc1ccc(F)cc1	3.2	/	0.652	-2.53	/	/
Cc1nnc(SCC(=O)N2CCOCC2)c2ccccc12	-6.2	12.2	0.13	0.992	-7.4	0.9
COC(=O)C1=C(N)Oc2cc(C)n(CCc3ccccc3)c(=O)c2C1c1cccnc1 (stereo not given)	2.5	17.1	1.18	-0.81	2.8	0.9
CCN(CC)c1ccc(NC(=O)CN2CCN(CC(=O)Nc3ccccc3F)CC2)cc1	1.6	10.4	2.46*	0.546	-9.8	0.9
O=Nc1c(O)n(Cc2ccc(Cl)cc2)c2ccccc12	/	-4.8	-1.39	-0.444	17.3	/
COc1ccc(Oc2coc3c(CN(C)C)c(O)ccc3c2=O)cc1	10.3	-0.8	-0.86	-0.282	-3.4	1
CCOC(=O)C(NC(=O)CC)(Nc1nc2c(s1)CCCC2)C(F)(F)F (stereo not given)	8.6	/	1.73	0.358	/	/
COc1ccc(Cl)cc1NC(=O)CSc1nnc(Cc2cccn2C)n1-c1ccc(F)cc1	-8.6	3.7	0.118	-6*	32.4*	0.9
O=C(CCN1CCN(CC(=O)Nc2ccccc2Cl)CC1)Nc1ccccc1F	1.4	-3.5	-0.102	0.69	5.2	0.9
O=c1c2[nH]c3ccccc3c2ncn1C1CCCCC1	-0.5	34.0*	/	-0.191	17.7	0.9
N=c1nc(N)nc2n1NC(c1ccc(F)cc1)=CS2	12.8	99.4*	1.74	0.383	-9.8	0.9
O=C(c1cccc(C(F)(F)F)c1)N1CCC(O)(CS(=O)(=O)Cc2ccccc2Cl)CC1	/	-1.2	-0.435	0.0502	3.5	/
CCc1ccc(/C=N/NC(=O)c2cc(C3CC3)nc3ccccc23)s1	/	10.7	0.042	-1.1	32.0*	/
O=C(NCc1ccco1)c1cccc(NC(=O)c2ccccc2)c1	6.1	-6.8	-0.207	0.688	8.8	1
O=C(Nc1cccnc1)C1(F)C(F)(F)C(F)(F)C(F)(F)C(F)(F)C1(F)F	6.9	-1.1	0.00296	-0.505	6.1	1
COc1ccc(NC(=O)COC(=O)c2ccc(N3CCCC3=O)cc2)cc1OC	-10.3	12.1	0.196	-11.7*	11.1	1
O=C(Nc1ccc2oc(-c3ccccc3)nc2c1)c1cccnc1	-5.9	-9.5	0.479	-0.307	15.2	0.9
COc1ccc2[nH]c(=O)c(C(c3nnnn3CC3CCCO3)N3CCc4ccccc4C3)cc2c1 (stereo not given)	0.1	-19.4	0.542	-1.38	37.6*	0.9
COc1ccc(S(=O)(=O)N2Cc3ccccc3CC2C(=O)Nc2nccs2)cc1 (stereo not given)	-8.6	-4.0	-1.68	-1.12	36.5*	/
CNCCC(Oc1ccc(C(F)(F)F)cc1)c1ccccc1 (stereo not given)	-5.5	/	-0.255	-1.94	/	0.8
CC(Nc1ccc(Br)cc1)C(=O)N/N=C/c1ccccc1OCc1ccccc1 (stereo not given)	/	16.8	-0.00253	-3.3	26.1	/
CCc1nnc(NC(=O)C2Cc3ccccc3CN2S(=O)(=O)c2ccc(C)cc2)s1 (stereo not given)	11.2	5.3	0.486	-2.92	40.6*	/
CCOC(=O)Cc1csc(NC(=O)COc2ccc3ccccc3c2)n1	-1.5	-6.5	1.18	-10*	-2.4	/
SMILES	Smad3 FoxH1 inh	PostGolgi yeast	hDAT+cocaine	Cav32 inh	PostGolgi ctrl	TNAP act DEA
Cc1ccc(-c2cc(-c3ccccc3)nc(Cl)n2)cc1	/	8.7	-0.0215	0.521	-1.2	/
O=C(O)CCNC(=O)c1ccc(Br)o1	-10.7	-1.4	-0.387	-0.284	6.9	0.9
COc1ccc(/C=N/n2c(-c3cccs3)n[nH]c2=S)cc1	/	1.6	0.369	0.00894	39.7*	/
CCC(=O)N1CCCc2cc(S(=O)(=O)N3CCCc4ccccc43)ccc21	7.1	17.2	0.203	-1.35	35.2*	0.9
O=C(NCc1ccncc1)Nc1ccccc1	2.8	18.8	-1.28	-0.571	3.7	/
CSc1sc(C(=O)O)c2c1C(=O)CCC2	-3.6	8.2	-2.34*	0.0901	7.0	0.8
COc1ccc(S(=O)(=O)NC(C)C(=O)Nc2ccccc2C(F)(F)F)cc1 (stereo not given)	2.7	-4.0	-1.69*	0.574	-1.5	/
Cc1ccc(NC(=O)CSc2nnc(CSc3nc(C)cc(C)n3)n2Cc2ccco2)c(C)c1	0.2	-0.8	2.66*	-1.45	13.6	1
CC(C)Cc1n[nH]c(=O)[nH]1	8.5	-0.5	-0.419	0.79	2.9	0.9
Cc1onc(-c2ccccc2)c1C(=O)Nc1cc(C(F)(F)F)ccc1N1CCOCC1	8.9	1.9	0.0391	-5.93*	43.3*	1
FC(F)(F)c1cc(C(F)(F)F)c2ccc(N/N=C/c3cccc(Cl)c3)nc2n1	/	-4.3	-0.305	0.022	-7.5	/
O=[N+]([O-])c1cc(-c2nnc(C34CC5CC(CC(C5)C3)C4)o2)cc([N+](=O)[O-])c1	/	7.0	/	/	47.0*	/
Cc1csc(NC(=O)c2ccc(S(=O)(=O)N(C)c3ccccc3)cc2)n1	1.5	11.9	0.75	/	7.5	/
C=CCn1c(N)c(C(=O)OC(C)CC)c2nc3ccccc3nc21 (stereo not given)	-3.1	-1.5	2.11	-1.56	37.9*	0.9
COc1ccc(-c2nn[nH]n2)cc1OC	-7.3	-2.8	-0.643	-0.494	-4.0	/
O=C(NCCSc1c[nH]c2ccccc12)c1ccc(Br)o1	4.4	-0.3	-0.000895	-5.03*	18.2	0.7
CC(C)C(NS(=O)(=O)c1cccc2nsnc12)C(=O)Nc1nc2ccc(Cl)cc2s1 (stereo not given)	/	-0.8	/	/	46.9*	/
COCCCNC(=O)c1cccs1	-1.0	-2.4	2.66*	-0.00234	20.9	/
Cc1cc(Oc2ccc(=O)n(C)n2)nc(Oc2ccc(=O)[nH]n2)n1	0.0	8.8	-0.0196	0.0337	1.6	0.9
O=C(Nc1cccc(S(=O)(=O)C(F)F)c1)c1ccc(S(=O)(=O)N2CCOCC2)cc1	6.9	-0.3	-0.00115	/	-4.0	1
O=C1Nc2ccccc2[C@]1(O)Cc1ccccn1	2.2	/	/	/	/	/
COc1ccc(-n2c(SC)nc(O)c(Cc3ccccc3)c2=O)cc1	/	-2.1	-0.103	-0.868	21.5	/
Cc1ccsc1C1C=C(c2cccc(Br)c2)Nc2ncnn21 (stereo not given)	-4.4	12.4	1.22	-4.56	37.4*	0.9
COc1ccc(OC)c(S(=O)(=O)N2CCN(c3c(C)cccc3C)CC2)c1	-4.3	-2.0	0.456	-7.31*	29.1	0.9
CN1Cc2c(N)cccc2C(c2ccccc2)C1 (stereo not given)	-2.8	/	/	-0.582	/	0.9
